Test [1] can be described thus: Nuclear factor erythroid 2-related factor 2/antioxidant responsive element (Nrf2/ARE) small molecule agonists: qHTS cell viability counter screen in human keratinocytes (AID 1919968; active = well fitted curve in the direction sought with a large enough effect in the repeat runs; an effect the other way counts as inactive or inconclusive; also: nearly all actives have a fitted effect of over 55% in size). The gist of the method:
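Stably transfected HaCaT (KeratinoSens), 1,500/well. Test agents in DMSO were applied for 23 h, 37 C/5% CO2. CellTiter-Fluor was incubated 1 h before the fluorescence read.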

Test [2] is described as follows: Nuclear factor erythroid 2-related factor 2/antioxidant responsive element (Nrf2/ARE) small molecule agonists: luciferase reporter gene qHTS assay in human keratinocytes (AID 1919969). Also: nearly all actives have a fitted effect of over 35% in size. Also: potency is read from the fitted curve at half-maximal effect.
The target of test [3] is Gonadotropin-releasing hormone receptor (Homo sapiens) (UniProt P30968). The test is described as follows: Human gonadotropin-releasing hormone receptor (GnRHR) small molecule agonists, calcium flux assay in GnRHR-HEK293 cells (AID 1920063). Also: nearly all actives have a fitted effect of over 35% in size. The gist of the method:
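Stable human GnRHR HEK293 line. 18 h plating, then calcium dye for 1 h at 37 C. Agonist-mode compound addition from DMSO stocks; fluorescence monitored 3 min.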

Test [4] deals with KiSS-1 receptor (Homo sapiens) (UniProt Q969F8). Kind of test: Human kisspeptin (KISS1R) small molecule agonists, calcium flux assay in KISS1R-HEK293 cells (AID 1920064; active = well fitted curve in the direction sought with a large enough effect in the repeat runs; an effect the other way counts as inactive or inconclusive). The gist of the method: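 After overnight (18 h) culture at 37 C/5% CO2, human KISS1R-HEK293 cells received calcium dye for 1 h, then test compound; emission at 540 nm (excitation 480 nm) was tracked for 3 min.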
Sequence of KiSS-1 receptor (Homo sapiens) (Q969F8 whole entry, looked up): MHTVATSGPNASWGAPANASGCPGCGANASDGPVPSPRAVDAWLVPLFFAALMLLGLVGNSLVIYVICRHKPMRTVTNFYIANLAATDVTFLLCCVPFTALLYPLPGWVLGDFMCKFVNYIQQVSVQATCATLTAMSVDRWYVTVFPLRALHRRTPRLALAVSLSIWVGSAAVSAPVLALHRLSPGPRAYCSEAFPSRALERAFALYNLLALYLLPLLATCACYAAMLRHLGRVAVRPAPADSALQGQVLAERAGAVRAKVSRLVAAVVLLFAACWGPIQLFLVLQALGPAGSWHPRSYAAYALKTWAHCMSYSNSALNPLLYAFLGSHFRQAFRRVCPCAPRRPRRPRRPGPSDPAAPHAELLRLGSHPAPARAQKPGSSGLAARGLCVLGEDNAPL

A short description of test [5]: G protein-coupled receptor (GPCR) small molecule agonists, calcium flux assay: HEK293 wild type cell line counter screen (AID 1920065). The gist of the method:
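Following 18 h incubation at 37 C/5% CO2, plates got calcium dye for 1 h; compounds, ATP or DMSO were then pinned in and fluorescence followed kinetically (480/540 nm).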
In general terms: Calcium flux is commonly read through the fluorescence of an indicator in the cells.

Test [6] can be described thus: p53 small molecule agonists, cell-based qHTS assay with human liver microsomes (AID 1963577). The gist of the method: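 In this qHTS, p53 response-element beta-lactamase cells receive test compound together with a microsome/NADPH activating system (0.5 mg/mL final each) and are incubated 16 h at 37 C before LiveBLAzer fluorescence detection.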
A general note: qHTS replaces the single test concentration by a dilution series.

The nature of test [7]: p53 small molecule agonists, cell-based qHTS assay with rat liver microsomes (AID 1963578). In a few lines:
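Agonist mode in p53RE-bla reporter cells, with compounds co-incubated 16 h at 37 C alongside 0.5 mg/mL rat liver microsomes and 0.5 mg/mL NADPH (final), followed by a 2 h LiveBLAzer detection step.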

The nature of test [8]: p53 small molecule agonists, cell-based qHTS assay with human liver microsomes: qHTS cell viability counter screen (AID 1963579). Also: nearly all actives have a fitted effect of over 45% in size. The gist of the method: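 Metabolically activated exposure: compounds, human liver microsomes and NADPH (0.5 mg/mL final apiece) were added to p53RE-bla cells seeded 5 h earlier, left 16 h at 37 C, and then assessed for viability by CellTiter-Glo luminescence.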

Test [9] is described as follows: p53 small molecule agonists, cell-based qHTS assay with rat liver microsomes: qHTS cell viability counter screen (AID 1963580). Also: nearly all actives have a fitted effect of over 45% in size. The gist of the method:
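Counter screen for cytotoxicity under metabolic activation: rat liver microsomes and NADPH, 0.5 mg/mL final each, added with compounds to p53RE-bla HCT-116 cells; 16 h at 37 C, then ATP luminescence read.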

A short description of test [10]: p53 small molecule agonists, cell-based qHTS assay: qHTS cell viability counter screen (AID 1963581). Also: nearly all actives have a fitted effect of over 45% in size. In a few lines: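 qHTS counter screen: 16 h compound exposure at 37 C of p53RE-bla HCT-116 cells (4,000 per well, seeded 5 h prior), cell viability by ATP luminescence.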
The nature of test [11]: p53 small molecule agonists, cell-based qHTS assay (AID 1963582; active = well fitted activation curve with a large enough effect in the signal ratio in the repeat runs, not every such curve was filed as active; the % refers to the signal ratio). In a few lines:
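Measured: fluorescence from cleaved LiveBLAzer substrate. System: p53RE-bla cells, 16 h compound treatment at 37 C, 2 h substrate step at room temperature.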

Test [12] has as its target 5-hydroxytryptamine receptor 2A (Homo sapiens) (UniProt P28223). Kind of test: 5-hydroxytryptamine receptor 2A (HTR2A) small molecule antagonists, cell-based qHTS assay (AID 1963586). Also: nearly all actives have a fitted effect of over 45% in size. The gist of the method: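 CHO cells stably expressing human HTR2A were plated for 18 h at 37 C, then loaded with calcium dye for 1 h. Compounds were preincubated 5 min at room temperature before DOI (4 nM solution) was added. Kinetic fluorescence was read for 3 min.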

For test [13] the target is unchanged. The test is described as follows: 5-hydroxytryptamine receptor 2A (HTR2A) small molecule agonists, cell-based qHTS assay (AID 1963587). Also: nearly all actives have a fitted effect of over 30% in size. The gist of the method:
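HTR2A-CHO cells, plated 18 h at 37 C/5% CO2, dye-loaded 1 h at 37 C; compounds in DMSO added by pin tool (agonist mode). Intracellular calcium flux read as kinetic fluorescence on FDSS over 2 min at 1 s intervals.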

Test [14] addresses Muscarinic acetylcholine receptor M1 (Homo sapiens) (UniProt P11229). Kind of test: Cholinergic receptor muscarinic 1 (CHRM1) small molecule antagonists, cell-based qHTS assay (AID 1963588). Also: nearly all actives have a fitted effect of over 40% in size. The gist of the method:
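Compounds were tested at 15 concentrations in three independent runs. Dye-loaded CHRM1-CHO cells were exposed 5 min at room temperature before stimulation by acetylcholine added at 50nM. Intracellular calcium was read kinetically on FDSS for 3 min.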

Test [15] has the same target. The test is described as follows: Cholinergic receptor muscarinic 1 (CHRM1) small molecule agonists, cell-based qHTS assay (AID 1963589). Also: nearly all actives have a fitted effect of over 35% in size. In a few lines: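 Kinetic fluorescence (1 s intervals) of calcium-sensitive dye in human M1 CHO cells after compound addition; cells pre-incubated 18 h at 37 C/5% CO2 and dye-loaded 1 h.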
Test [16] is described as follows: cAMP Responsive Elements (CRE) small molecule agonists, cell-based qHTS assay (AID 1963590). In a few lines: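 Test agents in DMSO were incubated 3 h at 37 C/5% CO2 with CRE-bla HEK 293T cells seeded 18 h earlier; LiveBLAzer B/G FRET substrate was added and read after 2 h at room temperature.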
Test [17] in a line: cAMP Responsive Elements (CRE) small molecule antagonists, cell-based qHTS assay (AID 1963591; active = well fitted inhibition curve with a large enough effect in the signal ratio in the repeat runs, not every such curve was filed as active; the % refers to the signal ratio). In a few lines: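 Reporter line CRE-bla HEK 293T in dialyzed-FBS DMEM; cells preincubated 18 h, treated 3 h with compound plus NKH477 (0.25 uM final); LiveBLAzer FRET, 2 h RT.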
The target in test [18] is Beta-2 adrenergic receptor (Homo sapiens) (UniProt P07550). Kind of test: Adrenergic beta2 receptor (ADRB2) small molecule antagonists, cell-based qHTS assay (AID 1963592). Also: series mostly up to about 92 µM; nearly all actives have a fitted effect of over 50% in size. In a few lines:
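Assay format: CHO-ADRB2 cells, 18-20hr seeding at 37C/5% CO2, then compound plus 1nM isoproterenol agonist mix for 0.5hr RT. Homogeneous time-resolved fluorescence cAMP detection after 1hr, expressed as 665/615 nm ratio.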

The target of test [19] is D(2) dopamine receptor (Homo sapiens) (UniProt P14416). The test is described as follows: Dopamine D2 receptor (DRD2) small molecule agonists, cell-based qHTS assay (AID 1963594). Also: nearly all actives have a fitted effect of over 35% in size. In a few lines: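 HEK293 cells stably expressing DRD2 were cultured 24 h at 37 C, then given Ro20-1724 (0.1 mM final) and compounds for 10 min at room temperature. NKH477 (200nM) was then added for 30 min. cAMP was read by HTRF.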
Sequence of D(2) dopamine receptor (Homo sapiens) (P14416 whole entry, looked up): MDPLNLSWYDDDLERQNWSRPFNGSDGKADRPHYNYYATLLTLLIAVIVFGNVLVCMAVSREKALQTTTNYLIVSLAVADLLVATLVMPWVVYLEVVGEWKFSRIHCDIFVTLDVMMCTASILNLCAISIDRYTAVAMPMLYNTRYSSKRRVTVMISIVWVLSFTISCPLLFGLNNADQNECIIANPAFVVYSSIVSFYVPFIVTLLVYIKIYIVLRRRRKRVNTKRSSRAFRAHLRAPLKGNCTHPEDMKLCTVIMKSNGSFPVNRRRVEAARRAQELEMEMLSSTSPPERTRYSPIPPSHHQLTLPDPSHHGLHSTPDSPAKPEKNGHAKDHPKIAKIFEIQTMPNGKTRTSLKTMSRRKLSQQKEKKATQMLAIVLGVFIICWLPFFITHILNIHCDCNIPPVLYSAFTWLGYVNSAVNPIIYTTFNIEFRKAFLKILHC

Test [20] has the same target. Kind of test: Dopamine D2 receptor (DRD2) small molecule antagonists, cell-based qHTS assay (AID 1963595; active = well fitted inhibition curve with a large enough effect in the signal ratio in the repeat runs, with a control signal flat; the % refers to the signal ratio). In a few lines: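 Antagonist mode in DRD2-HEK293 cells: after compound addition with 0.1 mM Ro20-1724, cells received quinpirole (12 nM) and NKH477 (200 nM) for 30 min at room temperature; HTRF cAMP read after 1 h detection.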

A number with no mark means an inactive call. Inconclusive results are not listed. Calls of active or inactive are those of the source. Unless noted, calls follow the shape of the full dose curve.

Sequence of Beta-2 adrenergic receptor (Homo sapiens) (P07550 whole entry, looked up): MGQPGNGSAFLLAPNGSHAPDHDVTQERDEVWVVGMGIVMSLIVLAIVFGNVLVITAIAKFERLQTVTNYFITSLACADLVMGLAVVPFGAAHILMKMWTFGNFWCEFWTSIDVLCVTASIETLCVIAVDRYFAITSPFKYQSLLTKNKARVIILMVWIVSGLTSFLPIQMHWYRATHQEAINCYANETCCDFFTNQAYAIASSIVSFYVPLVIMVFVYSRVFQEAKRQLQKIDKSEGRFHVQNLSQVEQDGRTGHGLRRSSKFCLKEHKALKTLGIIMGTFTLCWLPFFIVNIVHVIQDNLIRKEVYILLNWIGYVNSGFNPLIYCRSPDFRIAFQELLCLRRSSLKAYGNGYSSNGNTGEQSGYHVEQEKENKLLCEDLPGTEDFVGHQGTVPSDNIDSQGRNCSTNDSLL
Sequence of Gonadotropin-releasing hormone receptor (Homo sapiens) (P30968 whole entry, looked up): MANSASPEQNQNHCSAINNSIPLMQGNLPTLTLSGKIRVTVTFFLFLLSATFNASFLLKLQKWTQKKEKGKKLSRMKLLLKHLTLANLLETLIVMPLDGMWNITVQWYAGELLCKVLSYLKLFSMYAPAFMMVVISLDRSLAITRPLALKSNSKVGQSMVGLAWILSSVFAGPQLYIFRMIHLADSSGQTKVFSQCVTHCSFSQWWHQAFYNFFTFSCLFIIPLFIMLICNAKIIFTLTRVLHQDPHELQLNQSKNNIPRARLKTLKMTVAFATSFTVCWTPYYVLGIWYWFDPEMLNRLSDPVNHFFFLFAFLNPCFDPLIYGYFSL
Sequence of Muscarinic acetylcholine receptor M1 (Homo sapiens) (P11229 whole entry, looked up): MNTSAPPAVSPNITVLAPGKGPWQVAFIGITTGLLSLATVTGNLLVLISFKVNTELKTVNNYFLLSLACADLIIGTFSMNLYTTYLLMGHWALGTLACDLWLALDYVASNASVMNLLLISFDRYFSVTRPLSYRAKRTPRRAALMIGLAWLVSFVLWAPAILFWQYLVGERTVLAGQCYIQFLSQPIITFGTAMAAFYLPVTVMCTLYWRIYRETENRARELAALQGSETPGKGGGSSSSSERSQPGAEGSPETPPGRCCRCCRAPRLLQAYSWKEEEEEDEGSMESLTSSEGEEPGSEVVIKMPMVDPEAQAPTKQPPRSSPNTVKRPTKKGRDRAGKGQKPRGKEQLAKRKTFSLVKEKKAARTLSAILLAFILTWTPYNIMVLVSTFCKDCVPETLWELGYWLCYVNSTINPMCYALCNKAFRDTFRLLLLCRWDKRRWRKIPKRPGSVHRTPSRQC
Sequence of 5-hydroxytryptamine receptor 2A (Homo sapiens) (P28223 whole entry, looked up): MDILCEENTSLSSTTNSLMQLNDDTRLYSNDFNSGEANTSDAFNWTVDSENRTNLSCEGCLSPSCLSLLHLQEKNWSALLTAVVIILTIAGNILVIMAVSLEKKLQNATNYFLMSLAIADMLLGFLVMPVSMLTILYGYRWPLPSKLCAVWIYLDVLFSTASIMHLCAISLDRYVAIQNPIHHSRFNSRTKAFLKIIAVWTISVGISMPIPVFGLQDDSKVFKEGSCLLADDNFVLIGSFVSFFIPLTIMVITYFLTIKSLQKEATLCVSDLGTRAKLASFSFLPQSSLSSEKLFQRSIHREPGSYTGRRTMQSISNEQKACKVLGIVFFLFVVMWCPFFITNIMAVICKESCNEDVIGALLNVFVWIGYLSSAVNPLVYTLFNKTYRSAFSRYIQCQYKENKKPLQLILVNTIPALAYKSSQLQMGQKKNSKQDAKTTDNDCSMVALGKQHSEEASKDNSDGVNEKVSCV

For `c1ccc(CCCc2ccccn2)cc1`, the Potency entry in test [1], in test [2], in test [3], in test [6], in [7] and in test [8] was “inactive” throughout. The Potency entry in test [9], in test [10], in test [11], in test [12], in [13] and in [14] was “inactive” each time. The Potency result in test [15], in [16], in test [17], in [18], in test [19] and in test [20] was “inactive” in each case. The result in test [4] and in test [5] was inactive.

In the case of `CCCCS(=O)(=O)N[C@@H](Cc1ccc(OCCCCC2CCNCC2)cc1)C(=O)O`, the Potency result in test [1], in test [2], in test [3], in test [6], in test [7] and in test [8] was “inactive” throughout. The Potency result in test [9], in [10], in test [11], in test [12], in [13] and in [14] was “inactive” in each case. Also, the Potency entry in test [15], in test [16], in test [17], in test [18] and in test [20] was “inactive” each time. Also, the result in [4] and in test [5] was inactive.

For `Cc1ccco1`, the Potency result in [1], in [2], in test [3], in test [6], in test [7] and in [8] was “inactive” throughout. For the same compound, the Potency result in test [9], in test [10], in test [11], in test [12], in test [13] and in [14] was “inactive” each time. Besides, the Potency result in [15], in [16], in test [17], in test [18], in test [19] and in test [20] was “inactive” each time. Moreover, the outcome in [4] and in [5] was inactive.

On to `O=c1cc[nH]cc1`, for which the Potency result in test [1], in [2], in test [3], in [6], in test [7] and in test [8] was “inactive” each time. In addition, the Potency result in [9], in [10], in test [11], in test [12], in [13] and in test [14] was “inactive” each time. For the same compound, the Potency result in [15], in [16], in test [17], in test [18], in [19] and in test [20] was “inactive” throughout. In addition, the result in [4] and in test [5] was inactive.

For `O=C1OC(OC(=O)c2cccnc2Nc2cccc(C(F)(F)F)c2)c2ccccc21` (stereo not drawn), the Potency entry in [1], in test [3], in [6], in test [7], in test [8] and in test [9] was “inactive” throughout. The Potency entry in [10], in [11], in test [12], in [13], in test [14] and in test [15] was “inactive” in each case. For the same compound, the Potency entry in test [16], in [17], in test [18] and in [20] was “inactive” throughout. In addition, the Potency in test [2] is 13.3 µM (active). Further, the outcome in [4] and in test [5] was inactive.

For `Cc1c(N=C=O)cccc1N=C=O`, the Potency result in test [1], in test [2], in test [3], in test [6], in test [7] and in [8] was “inactive” in each case. Also, the Potency result in [9], in [10], in [11], in [12], in [13] and in test [14] was “inactive” in each case. In addition, the Potency entry in test [15], in test [16], in [17], in test [18], in test [19] and in [20] was “inactive” throughout. For the same compound, the result in test [4] and in [5] was inactive.

In the case of `CCC(CO)(CO)COCC(CC)(CO)CO`, the Potency entry in test [1], in [2], in [3], in test [6], in test [7] and in test [8] was “inactive” throughout. Moreover, the Potency result in test [9], in test [10], in [11], in test [12], in test [13] and in test [14] was “inactive” in each case. Moreover, the Potency entry in [15], in test [16], in test [17], in [18], in [19] and in test [20] was “inactive” each time. Also, the result in test [4] and in test [5] was inactive.

The values are drawn from PubChem BioAssay (Tox21).
